From PubChem BioAssay AID488969 (Vanderbilt High Throughput Screening Facility, 2010)
Over roughly 110,000 compounds, “z-score” has its median near -0.1; the highest 2% begin near 2. This excerpt belongs to a sample that is enriched for the highest values. Active and inactive are the calls of the source.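 Rule for the calls: active = z-score in the third read window above 3 or below -3; inactive = the rest.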

target: Metabotropic glutamate receptor 8 (Rattus norvegicus) (UniProt P70579); assay: mGluR8 Gi/Go-coupled signaling modulation – cell-based, rat, thallium flux, HTS, primary screen (AID 488969); settings: HEK293 rat mGluR8, GIRK (G protein-gated inwardly rectifying potassium channel) thallium flux, FluoZin2; at 10 µM; stronger effect = higher value; submaximal glutamate (EC20) added with thallium
Sequence (P70579 whole entry, looked up): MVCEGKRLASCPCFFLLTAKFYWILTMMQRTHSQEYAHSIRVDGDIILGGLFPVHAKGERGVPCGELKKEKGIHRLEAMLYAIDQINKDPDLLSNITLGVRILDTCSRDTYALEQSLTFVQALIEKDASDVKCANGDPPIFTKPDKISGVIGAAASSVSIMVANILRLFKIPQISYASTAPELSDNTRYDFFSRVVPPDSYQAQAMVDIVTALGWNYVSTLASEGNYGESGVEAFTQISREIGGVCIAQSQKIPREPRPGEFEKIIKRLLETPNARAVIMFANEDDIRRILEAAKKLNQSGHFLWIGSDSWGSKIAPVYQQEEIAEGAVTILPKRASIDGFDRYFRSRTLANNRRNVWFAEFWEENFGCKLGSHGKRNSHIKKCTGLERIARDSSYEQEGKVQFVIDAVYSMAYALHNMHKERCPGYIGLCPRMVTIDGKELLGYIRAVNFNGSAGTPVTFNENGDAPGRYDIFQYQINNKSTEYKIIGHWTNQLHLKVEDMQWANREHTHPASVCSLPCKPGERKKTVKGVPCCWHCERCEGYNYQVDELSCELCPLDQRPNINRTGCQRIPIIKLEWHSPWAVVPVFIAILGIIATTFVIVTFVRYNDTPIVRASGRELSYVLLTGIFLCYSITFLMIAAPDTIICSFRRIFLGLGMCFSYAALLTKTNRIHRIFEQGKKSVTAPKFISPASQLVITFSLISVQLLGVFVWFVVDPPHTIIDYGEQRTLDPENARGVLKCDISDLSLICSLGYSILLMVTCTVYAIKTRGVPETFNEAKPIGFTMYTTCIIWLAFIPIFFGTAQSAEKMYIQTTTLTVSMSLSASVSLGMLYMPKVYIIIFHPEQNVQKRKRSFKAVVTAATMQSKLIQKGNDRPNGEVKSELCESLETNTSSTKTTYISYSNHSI

Row | SMILES | z-score
1 | CN(C)/C=N/c1c(C#N)cnn1-c1ncnc2sc(-c3ccccc3)cc12 | 0.831
2 | Cc1ccc(CSc2nnc(-c3ccc(S(=O)(=O)N4CCCC4)cc3)o2)cc1 | 1.62
3 | O=C(COC(=O)Cc1ccc(Cl)cc1Cl)NCCC1=CCCCC1 | -1.17
4 | CCCCCn1cnc2sc(CC)cc2c1=O | -0.4
5 | CC(C)NC(=O)c1nc2ccccc2s1 | 3.05 (active)
6 | COc1ccc(OC)c(NC(=O)C2CCN(Cc3cnn(-c4ccccc4)c3-n3cccc3)CC2)c1 | -0.109
7 | CN=C1c2cc3cc(OC)ccc3n2CCN1C | 0.371
8 | O=[N+]([O-])c1cc(Cl)cc(C2=NCCN2)c1 | 0.173
9 | Cc1nn(C)c(C)c1S(=O)(=O)N(CC(=O)NC1CCCCCC1)c1ccc(C(C)C)cc1 | -0.146
10 | Cc1ccc(C(=O)CSc2nnc(-c3ccccc3)o2)cc1 | 0.068
11 | COc1ccc(CCn2c(C)cc(C(=O)CSc3nnnn3-c3ccccc3)c2C)cc1 | 0.292
12 | CCCn1c(SCC(=O)N2CCCc3ccccc32)nnc1-c1ccccn1 | -0.0622
13 | O=C(N/N=C/c1ccncc1)c1cc(Br)ccc1OCc1ccccc1 | 0.109
14 | CCCn1c(=N)n(CC(O)c2ccco2)c2ccccc21 (centres undefined) | 0.907
15 | CCOC(=O)N1CCN(C(=O)c2ccc3c(=O)n(Cc4ccc(OC)cc4)c(=S)[nH]c3c2)CC1 | -0.232
16 | Cc1ccnc(SCC(=O)Nc2c(C)n(C)n(-c3ccccc3)c2=O)n1 | -0.181
17 | CCCC(=O)Nc1c2c(nn1-c1ccc(OC)cc1)CS(=O)C2 (centres undefined) | -1.01
18 | O=C(Nc1ccc(Cl)c(Cl)c1)Nc1nnc(CC2=CCCCC2)s1 | 0.0021
19 | Cc1ccc(C)c(NC(=O)/C(C#N)=C/c2ccc(Sc3nncn3C)c([N+](=O)[O-])c2)c1 | -0.0512
20 | CCNC(=S)NNC(=O)c1csc2c1CCCC2 | -0.209
21 | S=C(Nc1cccc(Cl)c1)Nc1cccc2cnccc12 | 2.74
22 | CCOC(=O)c1c(NS(=O)(=O)Cc2ccccc2)sc2c1CCCC2 | 17.1 (active)
23 | COC(=O)Nc1nc(C)c(C(=O)N(C)C)s1 | 4.58 (active)
24 | O=c1n(Cc2ccc(Cl)cc2)c2sc3c(c2c2ncnn12)CCCC3 | -0.595
25 | O=C(Nc1nnc(-c2ccc(Cl)cc2)o1)c1ccc(N2C(=O)CCC2=O)cc1 | 4.39 (active)
26 | CC(=O)Nc1nc(-c2cccs2)cs1 | -0.281
27 | O=C(/C=C/c1cccs1)Nc1ccc(Br)cn1 | -0.222
28 | CCCN=CC1=C(O)CC(c2ccccc2)CC1=O (centres undefined) | -0.493
29 | CCCCNC(=O)C(=O)N/N=C/c1cccc(Br)c1 | 0.475
